“And” between values parts separate entries of the source, which are not always exact repeats. Equal values may be shown once. The source made the active and inactive calls. The calls were made as follows: active = hit-call score of the fitted dose curve at least 0.9, where 1 is the maximum; inactive = score below 0.9.
read-out: Collagen I, COL1A1 (gene 1277); assay: BSK_MyoF_CollagenI: BioMAP Diversity Plus: MyoF Assay for Collagen I Biomarker Activity (AID 2284238); settings: primary human lung fibroblasts
Experimental: BSK_MyoF is a cell-based, multiplexed-readout assay that uses lung fibroblasts, […], with measurements taken at 24 hours after chemical dosing in a microplate: 96-well plate.BSK_MyoF_CollagenI is an assay component measured in the BSK_MyoF assay. It measures Collagen I antibody related to regulation of gene expression using ELISA technology.Data from the assay component BSK_MyoF_CollagenI was analyzed at the endpoint, BSK_MyoF_CollagenI, in the positive analysis fitting direction relative to DMSO as the negative control and baseline of activity. Using a type of binding reporter, gain or loss-of-signal activity can be used to understand protein changes. To generalize the intended target to other relatable targets, this assay endpoint is annotated to the 'cell adhesion molecules' intended target family, where the subfamily is 'collagen'.
The levels of cell surface (or secreted, indicated by the prefix "s") biomarker endpoints were measured by ELISA. Overt cytotoxicity to cells in confluent adherent cultures (all systems other than the BT system) was assessed by measuring total protein levels using sulforhodamine B (SRB) staining in parallel cultures at the time of biomarker measurements, indicated as SRB endpoints. For proliferation assays for adherent cell types, individual cell types are cultured at sub-confluence and relative cell numbers quantified by SRB staining at time points optimized for each system (48 h: 3C and CASM3C systems; 72 h: BT and HDF3CGF systems; 96 h: SAg system). SRB was performed by staining cells with 0.1% SRB after fixation with 10% TCA and reading wells at 560 nm.Viability and proliferation of PBMC (T cells) was quantified by Alamar Blue reduction for the SAg and BT systems. For PBMC viability (referred to as PBMC Cytotoxicity within the assay endpoint names), cells were plated (75,000/well in a 96-well plate) and then chemical samples added for 1 h before addition of activators, SEB and TSST-1 (20 ng/mL final concentration each). Cells were incubated for 90 h. Then, Alamar Blue (20 uL/well) (Invitrogen, Cat DAL1100) was added for 6 h, and the plates were read with a fluorescence microplate reader at 546/580 nm (excitation/emission). For PBMC proliferation, cells were plated and activated as above but incubated for only 16 h prior to addition of Alamar Blue. Plates were read after 6 h.

SMILES	outcome	AC50
CCCCOCCOCCOC(=O)CCCCC(=O)OCCOCCOCCCC	inactive	
CCCCCCCOC(=O)c1ccccc1C(=O)OCCCCCCC	inactive	
O=C(O)C(F)(F)C(F)(F)C(F)(F)C(F)(F)F	inactive	
OCC(F)(F)C(F)(F)C(F)(F)C(F)F	inactive	
CO[Si](OC)(c1ccccc1)c1ccccc1		31.6 µM (active)
O=C(O)C(F)(F)C(F)(F)C(F)(F)C(F)(F)C(F)(F)C(F)(F)C(F)(F)C(F)(F)C(F)(F)C(F)(F)C(F)(F)C(F)(F)F		24.5 µM (active) and 18.6 µM (active)
FC(F)(F)C(F)(F)C(F)(F)CI	inactive	
C=C(C)C(=O)OCCC(F)(F)C(F)(F)C(F)(F)C(F)(F)C(F)(C(F)(F)F)C(F)(F)F	inactive	
O=C(O)C(F)(F)C(F)(F)C(F)(F)C(F)(F)C(F)(F)C(F)(F)C(F)(F)C(F)(F)C(F)(F)C(F)(F)C(F)(F)C(F)(F)C(F)(F)F	inactive	
CC(C)(C)C(=O)CC(=O)C(F)(F)C(F)(F)C(F)(F)F	inactive	
O[Si](c1ccccc1)(c1ccccc1)c1ccccc1		31.3 µM (active)
FC(F)(Br)C(F)(F)C(F)(F)C(F)(F)C(F)(F)C(F)(F)Br	inactive	
O=P(O)(O)OCCC(F)(F)C(F)(F)C(F)(F)C(F)(F)C(F)(F)C(F)(F)F	inactive	
O=C(O)C(F)(F)C(F)(F)C(F)(F)C(F)(F)C(F)(F)C(F)(F)C(F)(F)C(F)(F)Cl		19.3 µM (active)
O=C(Cl)C(F)(F)C(F)(F)C(F)(F)C(F)(F)C(F)(F)C(F)(F)C(F)(F)C(F)(F)F		41.3 µM (active) and 41.8 µM (active) and 44.2 µM (active)
C=CC(F)(F)C(F)(F)C(F)(F)C(F)(F)C(F)(F)C(F)(F)C(F)(F)C(F)(F)F	inactive	
OCC(F)(F)C(F)(F)C(F)(F)C(F)(F)C(F)(F)C(F)F	inactive	
NC(=O)C(F)(F)C(F)(F)C(F)(F)C(F)(F)F	inactive	
O=C(O)C(F)(OC(F)(F)C(F)(OC(F)(F)C(F)(OC(F)(F)C(F)(F)C(F)(F)F)C(F)(F)F)C(F)(F)F)C(F)(F)F (stereo not given)	inactive	
OCCCC(F)(F)C(F)(F)C(F)(F)C(F)(F)C(F)(F)C(F)(F)C(F)(F)F		49.1 µM (active) and 52.3 µM (active)

SMILES	outcome	AC50
OCC(F)(F)C(F)(F)C(F)(F)C(F)(F)C(F)(F)C(F)(F)F	inactive	
Oc1ccc(Nc2ccccc2)cc1	inactive	
FC(F)(F)C(F)(F)CNCC(F)(F)C(F)(F)F	inactive	
CCc1c(Br)c(Br)c(Br)c(Br)c1Br	inactive	
O=C(O)C(F)(OC(F)(F)C(F)(OC(F)(F)C(F)(F)C(F)(F)F)C(F)(F)F)C(F)(F)F (stereo not given)	inactive	
CCCCCCC(C)OC(=O)CCCCC(=O)OC(C)CCCCCC (stereo not given)	inactive	
CC(=O)Nc1ccc(N=Nc2cc(C)ccc2O)cc1	inactive	
FC(F)(F)C(F)(F)C(F)(F)C(F)(F)C(F)(F)C(F)(F)CC1CO1 (stereo not given)	inactive	
OCCCC(F)(F)C(F)(F)C(F)(F)F	inactive	
FC(F)(F)C(F)(F)C(F)(F)C(F)(F)C(F)(F)CCI	inactive	
O=C(O)C(F)(F)C(F)(F)C(F)(F)C(F)(F)C(F)(F)C(F)(F)C(F)(F)C(F)(F)C(F)(F)C(F)F		19 µM (active) and 16.1 µM (active)
O=C(O)C=C(C(F)(F)F)C(F)(F)F	inactive	
C=CC(=O)OCC(F)(F)C(F)(F)C(F)(F)C(F)(F)COC(=O)C=C		14.4 µM (active) and 16.6 µM (active)
O=C(O)C(F)(F)C(F)(F)C(F)(F)F	inactive	
N=C(N)C(F)(F)C(F)(F)C(F)(F)C(F)(F)C(F)(F)C(F)(F)C(F)(F)F	inactive	
COC(=O)CCC(F)(F)C(F)(F)C(F)(F)C(F)(F)F	inactive	
CC(CCl)OP(=O)(OC(C)CCl)OC(C)CCl (stereo not given)	inactive	
C=CC/C=C/C/C=C/C/C=C/C	inactive	
C=C(C)C(=O)OCC(F)(F)C(F)(F)C(F)(F)F	inactive	
FC(F)(F)C(F)(F)C(F)(F)C(F)(F)C(F)(F)C(F)(F)CCS	inactive	
